Data: PubChem BioAssay AID1159580 (chemical genetic matrix, 2015)
In all, about 5,500 compounds went through this assay and about 2,000 (36%) were called active. Not shown: some 18% with an inconclusive outcome. No stated cut-off is given here; in the data, active means normalized growth mostly below about 0.91 (no sharp cut-off); inconclusive means no clear call, values can overlap the other calls; inactive means mostly above about 0.92. This is one part of the list.

Assay: chemical genetic growth profiling, strain panel (AID 1159580);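 further: tested at 20 µM; growth read once vehicle control cultures reached saturation at 30 °C; 1 = growth at the plate median or of vehicle wells; lower values mean less growth of the strain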
Conditions: growth OD

Measured: normalized growth

COC(=O)c1cc(OC)c(=O)c2c(OC)c(OC)ccc2c1
inactive: S. cerevisiae deletion strains, locus YBR021W, strain FUR4, active compounds read low 1.02 | S. cerevisiae deletion strains, locus YBR229C, strain ROT2, active compounds read low 1.01 | S. cerevisiae deletion strains, locus YCL029C, strain bik1, active compounds read low 0.969 | S. cerevisiae deletion strains, locus YDL035C, strain GPR1, active compounds read low 1.03 | S. cerevisiae deletion strains, locus YDL074C, strain BRE1, active compounds read low 1.08 | S. cerevisiae deletion strains, locus YDL101C, strain DUN1, active compounds read low 1.01 | S. cerevisiae deletion strains, locus YDL134C, strain PPH21, active compounds read low 1.04 | S. cerevisiae deletion strains, locus YDL185W, strain tfp1, active compounds read low 0.998 | S. cerevisiae deletion strains, locus YDL192W, strain arf1, active compounds read low 0.971 | S. cerevisiae deletion strains, locus YDR101C, strain arx1, active compounds read low 0.975 | S. cerevisiae deletion strains, locus YDR162C, strain NBP2, active compounds read low 1.01 | S. cerevisiae deletion strains, locus YDR318W, strain mcm21, active compounds read low 0.969 | S. cerevisiae deletion strains, locus YDR388W, active compounds read low 0.986 | S. cerevisiae deletion strains, locus YDR502C, strain sam2, active compounds read low 0.99 | S. cerevisiae deletion strains, locus YER110C, active compounds read low 1.01 | S. cerevisiae deletion strains, locus YER155C, strain BEM2, active compounds read low 1.01 | S. cerevisiae deletion strains, locus YER167W, strain BCK2, active compounds read low 1 | S. cerevisiae deletion strains, locus YGL078C, strain dbp3, active compounds read low 0.995 | S. cerevisiae deletion strains, locus YGL086W, strain mad1, active compounds read low 0.984 | S. cerevisiae deletion strains, locus YGL248W, strain PDE1, active compounds read low 1.02 | S. cerevisiae deletion strains, locus YGR078C, strain PAC10, active compounds read low 1.01 | S. cerevisiae deletion strains, locus YGR135W, strain pre9, active compounds read low 0.985 | S. cerevisiae deletion strains, locus YGR229C, strain SMI1, active compounds read low 1.06 | S. cerevisiae deletion strains, locus YHR079C, strain IRE1 (second series), active compounds read low 1 | S. cerevisiae deletion strains, locus YHR094C, strain hxt1, active compounds read low 0.972 | S. cerevisiae deletion strains, locus YHR129C, strain ARP1, active compounds read low 1.02 | S. cerevisiae deletion strains, locus YHR200W, strain rpn10, active compounds read low 0.985 | S. cerevisiae deletion strains, locus YIL066C, strain RNR3, active compounds read low 1.02 | S. cerevisiae deletion strains, locus YIL073C, strain SPO22, active compounds read low 0.951 | S. cerevisiae deletion strains, locus YIL125W, strain kgd1, active compounds read low 0.978 | S. cerevisiae deletion strains, locus YIR030C, strain dcg1, active compounds read low 0.986 | S. cerevisiae deletion strains, locus YJL095W, strain BCK1, active compounds read low 1.04 | S. cerevisiae deletion strains, locus YJL134W, strain LCB3, active compounds read low 1 | S. cerevisiae deletion strains, locus YJL168C, strain set2, active compounds read low 0.972 | S. cerevisiae deletion strains, locus YJL187C, strain SWE1 (second series), active compounds read low 1.02 | S. cerevisiae deletion strains, locus YKL009W, strain mrt4, active compounds read low 0.977 | S. cerevisiae deletion strains, locus YKL068W, active compounds read low 0.999 | S. cerevisiae deletion strains, locus YKL085W, strain MDH1 (second series), active compounds read low 0.971 | S. cerevisiae deletion strains, locus YKL085W, strain MDH1, active compounds read low 0.971 | S. cerevisiae deletion strains, locus YKR001C, strain vps1, active compounds read low 0.966 | S. cerevisiae deletion strains, locus YLR039C, strain RIC1, active compounds read low 1.03 | S. cerevisiae deletion strains, locus YLR058C, strain SHM2, active compounds read low 1.03 | S. cerevisiae deletion strains, locus YLR102C, strain apc9, active compounds read low 0.959 | S. cerevisiae deletion strains, locus YLR268W, strain sec22, active compounds read low 0.981 | S. cerevisiae deletion strains, locus YLR330W, strain CHS5, active compounds read low 1.02 | S. cerevisiae deletion strains, locus YLR371W, strain rom2, active compounds read low 0.977 | S. cerevisiae deletion strains, locus YLR418C, strain cdc73, active compounds read low 1.07 | S. cerevisiae deletion strains, locus YML016C, strain PPZ1, active compounds read low 1 | S. cerevisiae deletion strains, locus YML032C, strain rad52, active compounds read low 0.996 | S. cerevisiae deletion strains, locus YML124C, strain tub3, active compounds read low 0.967 | S. cerevisiae deletion strains, locus YMR078C, strain ctf18, active compounds read low 0.976 | S. cerevisiae deletion strains, locus YMR223W, strain ubp8, active compounds read low 1 | S. cerevisiae deletion strains, locus YMR307W, strain GAS1, active compounds read low 1.01 | S. cerevisiae deletion strains, locus YNL067W, strain RPL9B, active compounds read low 0.998 | S. cerevisiae deletion strains, locus YNL233W, strain BNI4, active compounds read low 1.03 | S. cerevisiae deletion strains, locus YNL250W, strain rad50, active compounds read low 1.05 | S. cerevisiae deletion strains, locus YNL271C, strain bni1, active compounds read low 0.981 | S. cerevisiae deletion strains, locus YNL298W, strain CLA4, active compounds read low 0.984 | S. cerevisiae deletion strains, locus YNL307C, strain MCK1, active compounds read low 0.952 | S. cerevisiae deletion strains, locus YNL322C, strain KRE1, active compounds read low 1 | S. cerevisiae deletion strains, locus YNR052C, strain pop2, active compounds read low 0.981 | S. cerevisiae deletion strains, locus YOL006C, strain TOP1, active compounds read low 1.21 | S. cerevisiae deletion strains, locus YOL012C, strain htz1 0.895 | S. cerevisiae deletion strains, locus YOL147C, strain pex11, active compounds read low 0.993 | S. cerevisiae deletion strains, locus YOR061W, strain CKA2, active compounds read low 1 | S. cerevisiae deletion strains, locus YOR069W, strain VPS5, active compounds read low 1 | S. cerevisiae deletion strains, locus YOR136W, strain idh2, active compounds read low 0.977 | S. cerevisiae deletion strains, locus YOR144C, strain elg1, active compounds read low 0.987 | S. cerevisiae deletion strains, locus YOR184W, strain ser1, active compounds read low 0.935 | S. cerevisiae deletion strains, locus YOR316C, strain cot1, active compounds read low 0.985 | S. cerevisiae deletion strains, locus YPL241C, strain CIN2, active compounds read low 1 | S. cerevisiae deletion strains, locus YPR119W, strain clb2, active compounds read low 0.969 | S. cerevisiae deletion strains, locus YPR141C, strain kar3, active compounds read low 0.982 | S. cerevisiae deletion strains, locus YPR163C, strain tif3, active compounds read low 0.977 | S. cerevisiae deletion strains, locus YPR167C, strain met16, active compounds read low 0.967 | S. cerevisiae deletion strains, strain wtn01, active compounds read low 0.994 | S. cerevisiae strains, strain wild type, active compounds read low 1.02
